This is a sample that favours compounds with a hit; in the whole collection about 7.9% have one here.
Hedgehog inh: blocks Sonic Hedgehog signaling | 2.1% of 22,000 active | inhibition, % (no concentration beside the values) | Shh-LIGHT2 Gli-luciferase reporter, 30 h | AID 2313;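 active = mean inhibition across valid replicates above about 65%, limit read from the data; inconclusive = mean under the limit, yet half or more replicates past it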;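 note: pathway switched on by Shh-conditioned medium diluted 1 in 25 in low serum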
MITF inhib: blocks MITF activity. AID 2240. inhibition, % (test concentration not listed). TRPM1 promoter luciferase, luminescence, 24 h. 0.28% of 37,000 active; in the data active = inhibition above about 85%; inconclusive = no clear call, values can overlap the other calls; inactive = below about 68%;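 note: human melanocyte line stably carrying TRPM1 promoter luciferase reporter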
NOMO-1 viab: STK33 inhibitor candidate reducing NOMO-1 cell viability; NOMO-1 AML viability, CellTiter-Glo luminescence, 72 h; inhibition, % (concentration not given with the values); 7.5% of 37,000 active; AID 2330; in the data active = inhibition above about 80%; inconclusive = no clear call, values can overlap the other calls
Starred values were filed as active, the others as inactive; ? = inconclusive; / = no result shown.

SMILES | Hedgehog inh | MITF inhib | NOMO-1 viab
c1ccc(CSC23CC4CC(CC(C4)C2)C3)cc1 | / | -2.0 | 56.7
Cc1ccc(SC(C)C(=O)Nc2ccc(C(C)(C)C)cc2)cc1 (centres undefined) | -36.8 | -80.0 | 49.2
C[C@@H]1CN([C@H](C)CO)C(=O)Cc2cc(NC(=O)CCC(F)(F)F)ccc2O[C@@H]1CN(C)Cc1ccc(Oc2ccccc2)cc1 | ? | 36.5 | 83.6*
C[C@H]1CN([C@@H](C)CO)C(=O)c2cccc(NS(C)(=O)=O)c2O[C@H]1CN(C)Cc1ccc(C(=O)Nc2ccccc2N)cc1 | / | -12.6 | 45.0
COc1ccc(NC(=O)CSC2CC(=O)N(c3ccccc3C)C2=O)cc1 (centres undefined) | / | -19.3 | 13.8
C[C@H](CO)N1C[C@H](C)[C@@H](CN(C)Cc2ccc(Cl)c(Cl)c2)Oc2c(NC(=O)Nc3ccc4c(c3)OCO4)cccc2C1=O | -25.5 | -8.2 | 81.6*
C[C@@H]1CN([C@@H](C)CO)C(=O)c2cccc(NS(=O)(=O)c3ccc(F)cc3)c2O[C@@H]1CN(C)Cc1ccc(C(=O)Nc2ccccc2N)cc1 | / | 14.6 | 128.7*
O=C(CSc1nnc(COc2ccccc2)o1)Nc1ccccc1 | -0.5 | 6.0 | 13.6
CC12CC34CC(O)C5C(CO)(CO)CC(=O)CC5(C)C3CC1C2C4 (centres undefined) | 27.3 | / | /
Oc1c(C(Nc2cccnc2)c2ccc(C(F)(F)F)cc2)ccc2cccnc12 (centres undefined) | / | 66.9 | 109.0*
CN([NH2+][O-])c1cc(O)ccc1O | -35.1 | 34.9 | 20.3
C[C@@H]1CN([C@@H](C)CO)C(=O)c2cc(NS(=O)(=O)c3ccccc3)ccc2O[C@H]1CN(C)Cc1ccc(Oc2ccccc2)cc1 | / | 25.6 | ?
COc1ccc(C(=O)Cn2c3ccccc3n3nc(-c4cccs4)nc23)cc1OC | / | -0.3 | 4.5
C[C@@H]1CN([C@H](C)CO)C(=O)Cc2cc(NC(=O)Nc3ccc(F)cc3)ccc2O[C@@H]1CN(C)CC1CCCCC1 | / | -9.5 | 100.1*
COC(=O)CNC(=O)c1cn(-c2ccccc2)nc1-c1ccc([N+](=O)[O-])cc1 | / | -3.9 | 3.1
C[C@@H]1CN([C@H](C)CO)C(=O)c2cc(NC(=O)Nc3ccc(C(F)(F)F)cc3)ccc2O[C@@H]1CN(C)Cc1ccc(C(=O)Nc2ccccc2N)cc1 | / | -21.8 | 101.7*
Cc1ccc(C(=O)CC2(O)C(=O)N(CCCC#N)c3ccccc32)o1 (centres undefined) | / | 6.8 | 21.6
COc1ccccc1OCC(=O)Nc1ccc(-c2nc3ccc(C)cc3[nH]2)cc1 | / | 30.5 | 110.3*
C[C@@H]1CN([C@H](C)CO)C(=O)c2cc(NS(=O)(=O)c3ccc(F)cc3)ccc2O[C@@H]1CN(C)Cc1ccc(C(=O)Nc2ccccc2N)cc1 | / | 16.3 | 107.6*
O=C(CC1c2ccccc2Oc2ccccc21)Nc1ccc(Cc2ccncc2)cc1 | / | 60.4 | 134.6*
COc1ccc(S(=O)(=O)Nc2ccc3c(c2)C(=O)N([C@@H](C)CO)C[C@@H](C)[C@H](CN(C)Cc2ccc(Oc4ccccc4)cc2)O3)cc1 | / | 36.8 | 108.0*
c1cncc(-c2nc3c4c5c(sc4ncn3n2)CCCC5)c1 | 2.9 | 12.2 | 2.1
COc1ccc(OC)c(NC(=O)CSc2nnnn2-c2ccccc2)c1 | / | 0.2 | 10.3
C[C@@H]1CCCCO[C@@H](CN(C)C(=O)Cc2ccccc2)[C@@H](C)CN([C@H](C)CO)C(=O)c2cc(NC(=O)Cc3ccccc3)ccc2O1 | -4.6 | 12.7 | 11.4
CCCCC/C=C\C/C=C\C/C=C\C/C=C\CCCC(=O)O | -35.6 | -1.5 | -1.3
SMILES | Hedgehog inh | MITF inhib | NOMO-1 viab
C[C@@H]1CN([C@H](C)CO)C(=O)Cc2cc(NC(=O)CCN3CCOCC3)ccc2O[C@@H]1CN(C)Cc1ccc(Cl)c(Cl)c1 | 47.7 | -14.0 | 10.4
C[C@@H]1CCCCO[C@H](CN(C)C(=O)Nc2cccc3ccccc23)[C@@H](C)CN([C@H](C)CO)C(=O)c2cc(NC(=O)c3ccncc3)ccc2O1 | -3.0 | -10.8 | 3.8
O=C(CSc1nnc(-c2cccc3ccccc23)n1-c1ccccc1)NC1CC1 | / | 4.1 | 1.4
O=[N+]([O-])c1cc(C(F)(F)F)ccc1Sc1nnc(CCCO)n1-c1ccccc1 | / | 2.9 | 28.9
O=C(Nc1ccccc1)c1ccc(NCc2cccnc2)c([N+](=O)[O-])c1 | / | -34.8 | 18.6
C[C@@H]1CCCCO[C@H](CN(C)Cc2ccc3c(c2)OCO3)[C@@H](C)CN([C@H](C)CO)C(=O)c2cc(NS(=O)(=O)c3cccs3)ccc2O1 | 27.5 | 5.9 | 62.2

Source: PubChem (Broad Institute)
